From PubChem BioAssay (NCI) come the findings set out here.

Several values for one entry are separate records, joined by “and”; a condition that tells them apart may be missing. Equal entries are not always repeated. This is part of a sample that, as a whole, favours compounds with a hit. Of some 79,000 tested, about 15% had one in any assay. More than one record can exist for a structure, and the calls need not agree. Activity calls are given as the source filed them. Cut-off read from the data, not from the text of the source: active = growth inhibition above about 70%; inactive = the rest.

The nature of experiment [1]: NCI Yeast Anticancer Drug Screen. Data for the rad50 strain (AID 155).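 Note: 0% = growth of vehicle-only cultures of the same strain.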 Conditions: S. cerevisiae rad50 strain growth inhibition, stronger effect = higher value. Summed up:
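Readout: growth inhibition relative to vehicle-treated cultures. Compound exposure was carried out in a genetically defined yeast strain deficient in DNA damage repair.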

Experiment [2] in a line: NCI Yeast Anticancer Drug Screen. Data for the mec2-1 strain (AID 157). Conditions: S. cerevisiae mec2-1 strain, stronger effect = higher value. Summed up: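 Cells of the genetically defined mec2-1 yeast strain are incubated with test compound. Inhibition of growth is calculated against vehicle-treated controls.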
Experiment [3] is described as follows: NCI Yeast Anticancer Drug Screen. Data for the sgs1 mgt1 strain (AID 161).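 Note: 0% = growth of cultures given vehicle only.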 The settings on record: S. cerevisiae sgs1 mgt1 strain, stronger effect = higher value. In a few lines:
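Read-out: growth inhibition vs vehicle controls. Cells: mutant yeast strain deficient in DNA damage repair.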

Experiment [4] in a line: NCI Yeast Anticancer Drug Screen. Data for the cln2 rad14 strain (AID 165).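 Note: 0% = growth equal to vehicle treated cultures.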 Conditions: S. cerevisiae cln2 rad14 strain, stronger effect = higher value. In a few lines:
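The screen exposed genetically defined yeast (cln2 rad14) to test compounds and scored growth inhibition relative to vehicle-treated controls.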

A short description of experiment [5]: NCI Yeast Anticancer Drug Screen. Data for the bub3 strain (AID 167). The settings on record: S. cerevisiae bub3 mutant strain, stronger effect = higher value. In a few lines:
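Readout: yeast growth inhibition, expressed relative to vehicle-only wells. The test organism is a mutant strain from a panel with lesions in DNA repair or checkpoint genes.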

Experiment [6] is described as follows: NCI Yeast Anticancer Drug Screen. Data for the mlh1 rad18 strain (AID 175). The settings on record: S. cerevisiae mlh1 rad18 strain growth inhibition, stronger effect = higher value. Summed up: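 Compound-treated yeast growth, normalised to vehicle controls. Strain bears defined DNA repair mutations.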
Where [7] appears, read: at 5.0 µM (retest, dose inferred, filed as 0.5).
The mark [8] stands for this setting: at 50.0 µM (retest, dose inferred, filed as 5.0).

For `c1cc2c3c(c1)c1cc4c(cc1c[n+]3CC2)OCO4`, the growth inhibition in experiment [1] (setting [7]) was 14% (inactive); in experiment [1] (setting [8]), 38% (inactive); in experiment [1] (at 50.0 µM) it was 89.9% (active); in experiment [2] (setting [7]), 23% (inactive); in experiment [2] (setting [8]), 36% (inactive); in experiment [2] (at 50.0 µM), 92.5% (active). Also, the growth inhibition in experiment [3] (setting [7]) is 25% (inactive); in experiment [3] (setting [8]) it was 41% (inactive); in experiment [3] (at 50.0 µM), 92.1% (active); in experiment [4] (setting [7]), 13% (inactive); in experiment [4] (setting [8]), 18% (inactive); in experiment [4] (at 50.0 µM), 90.8% (active). Besides, the growth inhibition was 2% (inactive) in experiment [5] (setting [7]); 20% (inactive) in experiment [5] (setting [8]); 90.8% (active) in experiment [5] (at 50.0 µM); 25% (inactive) in experiment [6] (setting [7]); 51% (inactive) in experiment [6] (setting [8]); 90.9% (active) in experiment [6] (at 50.0 µM).
For the compound `OCC1OC(Sc2ncc[nH]2)C(O)C(O)C1O` (stereo unspecified), the growth inhibition in experiment [1] (setting [7]) is -12% (inactive); in experiment [1] (setting [8]), 4% (inactive); in experiment [1] (at 50.0 µM), 5.1% (inactive) and 4.95% (inactive); in experiment [2] (setting [7]), -1% (inactive); in experiment [2] (setting [8]), -10% (inactive); in experiment [2] (at 50.0 µM), -7.25% (inactive) and -9.95% (inactive). The growth inhibition in experiment [3] (setting [7]) is -30% (inactive); in experiment [3] (setting [8]), -11% (inactive); in experiment [3] (at 50.0 µM) it was -4.55% (inactive) and -7.65% (inactive); in experiment [4] (setting [7]) it was 11% (inactive); in experiment [4] (setting [8]), 3% (inactive); in experiment [4] (at 50.0 µM) it was 4.15% (inactive) and 44.2% (inactive). In addition, the growth inhibition is 0% (inactive) in experiment [5] (setting [7]); 0% (inactive) in experiment [5] (setting [8]); -1.3% (inactive) and -3.2% (inactive) in experiment [5] (at 50.0 µM); -18% (inactive) in experiment [6] (setting [7]); -14% (inactive) in experiment [6] (setting [8]); -17.8% (inactive) and -16.8% (inactive) in experiment [6] (at 50.0 µM).
For `CC(C)(C)CC(C)(C)c1ccc(OCCO)cc1`, the growth inhibition in experiment [1] (setting [7]) is -2% (inactive); in experiment [1] (setting [8]), 98% (active); in experiment [1] (at 50.0 µM) it was -22.7% (inactive) and 99.6% (active); in experiment [2] (setting [7]), -16% (inactive); in experiment [2] (setting [8]), 99% (active); in experiment [2] (at 50.0 µM), -11.3% (inactive) and 99.5% (active). In addition, the growth inhibition in experiment [3] (setting [7]) was -6% (inactive); in experiment [3] (setting [8]), 97% (active); in experiment [3] (at 50.0 µM), 25.9% (inactive) and 99.5% (active); in experiment [4] (setting [7]), -13% (inactive); in experiment [4] (setting [8]) it was 99% (active); in experiment [4] (at 50.0 µM) it was -49.5% (inactive) and 99.3% (active). For the same compound, the growth inhibition was -21% (inactive) in experiment [5] (setting [7]); 99% (active) in experiment [5] (setting [8]); -40.5% (inactive) and 99.5% (active) in experiment [5] (at 50.0 µM); -5% (inactive) in experiment [6] (setting [7]); 99% (active) in experiment [6] (setting [8]); -27.9% (inactive) and 99.5% (active) in experiment [6] (at 50.0 µM).
For `CC1CC=CCC1C(=O)O` (stereo unspecified), the growth inhibition in experiment [1] (setting [7]) was 8% (inactive); in experiment [1] (setting [8]), -1% (inactive); in experiment [1] (at 50.0 µM) it was 36% (inactive) and 9.75% (inactive); in experiment [2] (setting [7]), 2% (inactive); in experiment [2] (setting [8]) it was -2% (inactive); in experiment [2] (at 50.0 µM) it was -17.2% (inactive) and 28.9% (inactive). The growth inhibition was 2% (inactive) in experiment [3] (setting [7]); -3% (inactive) in experiment [3] (setting [8]); -10.5% (inactive) and -4.9% (inactive) in experiment [3] (at 50.0 µM); 13% (inactive) in experiment [4] (setting [7]); 3% (inactive) in experiment [4] (setting [8]); -8.4% (inactive) and -41.3% (inactive) in experiment [4] (at 50.0 µM). Moreover, the growth inhibition is 6% (inactive) in experiment [5] (setting [7]); 2% (inactive) in experiment [5] (setting [8]); 33.3% (inactive) and -3.9% (inactive) in experiment [5] (at 50.0 µM); 4% (inactive) in experiment [6] (setting [7]); -5% (inactive) in experiment [6] (setting [8]); 9.65% (inactive) and 10.2% (inactive) in experiment [6] (at 50.0 µM).
Take `C=C1CCC[C@@H]2[C@@](C)(Cc3cc(O)ccc3O)C(C)CC[C@]12C` (stereo partly specified): the growth inhibition is 16% (inactive) in experiment [1] (setting [7]); 97% (active) in experiment [1] (setting [8]); 97.5% (active) in experiment [1] (at 50.0 µM); 11% (inactive) in experiment [2] (setting [7]); 97% (active) in experiment [2] (setting [8]); 98.2% (active) in experiment [2] (at 50.0 µM). Besides, the growth inhibition is 25% (inactive) in experiment [3] (setting [7]); 98% (active) in experiment [3] (setting [8]); 97.7% (active) in experiment [3] (at 50.0 µM); -4% (inactive) in experiment [4] (setting [7]); 97% (active) in experiment [4] (setting [8]); 97.3% (active) in experiment [4] (at 50.0 µM). Moreover, the growth inhibition in experiment [5] (setting [7]) is 0% (inactive); in experiment [5] (setting [8]) it was 97% (active); in experiment [5] (at 50.0 µM) it was 97.8% (active); in experiment [6] (setting [7]) it was 11% (inactive); in experiment [6] (setting [8]), 96% (active); in experiment [6] (at 50.0 µM), 97.7% (active).
`Nc1ncnc2c1ncn2CCCl`: the growth inhibition was 2% (inactive) in experiment [1] (setting [7]); -4% (inactive) in experiment [1] (setting [8]); 8.2% (inactive) in experiment [1] (at 50.0 µM); -2% (inactive) in experiment [2] (setting [7]); 5% (inactive) in experiment [2] (setting [8]); -1.35% (inactive) in experiment [2] (at 50.0 µM). The growth inhibition in experiment [3] (setting [7]) is 2% (inactive); in experiment [3] (setting [8]), 10% (inactive); in experiment [3] (at 50.0 µM) it was 14.3% (inactive); in experiment [4] (setting [7]) it was -7% (inactive); in experiment [4] (setting [8]), 5% (inactive); in experiment [4] (at 50.0 µM), -6.85% (inactive). Moreover, the growth inhibition in experiment [5] (setting [7]) was -2% (inactive); in experiment [5] (setting [8]), 6% (inactive); in experiment [5] (at 50.0 µM) it was 32.4% (inactive); in experiment [6] (setting [7]), -2% (inactive); in experiment [6] (setting [8]), -4% (inactive); in experiment [6] (at 50.0 µM), 50.2% (inactive).
As for `COc1ccc(/C=C2\C=Nc3ccccc32)cc1`, the growth inhibition in experiment [1] (setting [7]) is 12% (inactive); in experiment [1] (setting [8]) it was -10% (inactive); in experiment [1] (at 50.0 µM), 12.7% (inactive); in experiment [2] (setting [7]), -3% (inactive); in experiment [2] (setting [8]) it was 10% (inactive); in experiment [2] (at 50.0 µM), -5.7% (inactive). For the same compound, the growth inhibition in experiment [3] (setting [7]) was 0% (inactive); in experiment [3] (setting [8]), -3% (inactive); in experiment [3] (at 50.0 µM), 17.9% (inactive); in experiment [4] (setting [7]), 28% (inactive); in experiment [4] (setting [8]), 25% (inactive); in experiment [4] (at 50.0 µM) it was 10.4% (inactive). Moreover, the growth inhibition was 18% (inactive) in experiment [5] (setting [7]); 30% (inactive) in experiment [5] (setting [8]); 33.7% (inactive) in experiment [5] (at 50.0 µM); 12% (inactive) in experiment [6] (setting [7]); 11% (inactive) in experiment [6] (setting [8]); 4.55% (inactive) in experiment [6] (at 50.0 µM).
